# Assay results from PMC7819943, “Rice protein-binding microarrays: a tool to detect cis-acting elements near promoter regions in rice”.
# The full ranking holds about 39,000 sequences; the median of “fluorescence intensity (a.u.)” is about 4,300, and the highest 2% start at about 39,000. The list comes from a sample in which the highest values are over-represented; it also holds similar and randomly drawn sequences.
# Biological target: T1, OsSMF1 (Oryza sativa, UniProt Q6ZLB0 1-436)
# T1 sequence: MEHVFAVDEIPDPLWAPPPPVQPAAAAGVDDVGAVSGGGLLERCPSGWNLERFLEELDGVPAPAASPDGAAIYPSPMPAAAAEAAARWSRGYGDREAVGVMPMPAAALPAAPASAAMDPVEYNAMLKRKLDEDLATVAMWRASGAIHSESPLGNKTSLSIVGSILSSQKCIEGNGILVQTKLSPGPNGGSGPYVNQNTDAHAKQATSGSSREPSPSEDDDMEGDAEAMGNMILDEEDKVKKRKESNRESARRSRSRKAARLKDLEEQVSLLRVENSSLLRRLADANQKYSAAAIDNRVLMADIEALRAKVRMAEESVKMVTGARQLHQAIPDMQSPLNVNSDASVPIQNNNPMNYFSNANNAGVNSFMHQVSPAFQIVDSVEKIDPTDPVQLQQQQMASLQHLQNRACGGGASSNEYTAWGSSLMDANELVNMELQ
# Test: protein-binding microarray (RPBM); PBS, 2% BSA, 51.3 ng/ul salmon testes DNA, 50 uM zinc acetate, 200 nM TF, 25 C, 1 h; high values mean tight binding
# Details: protein: recombinant; tags: N-terminal polyhistidine and DsRed monomer fusion (pET32a); chain copies: 2; label: CyDye5-dUTP incorporated in the synthesized complementary strand; 3' TTTTT single-stranded linker to array surface; dsDNA, one strand shown
# Method in brief: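 For the binding signal, per-feature fluorescence intensity was read in arbitrary units on an Axon 4000B scanner. Before scanning, a 2% BSA-blocked custom Agilent array made double-stranded with Cy5-dUTP was washed after 1 h at 25 °C with 200 nM protein and 50 µM zinc acetate. The proteins were Ni–NTA-purified transcription factors with N-terminal polyhistidine and DsRed fusions, expressed in E. coli BL21-CodonPlus.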
row,Sequence,binding signal
1,GATTCATTTAACAATTATATGAATGTGGGAAATGCTAGAACGGAGTCACCTAGTGCAG,44400 fluorescence intensity (a.u.)
2,GGCTATTGGGAGCCACGTCAGCCGGTGGCCTCCGCCATCGCGGAGTCACCTAGTGCAG,22600 fluorescence intensity (a.u.)
3,AAATAAATAGGGAATTTAACCTTGCCACGTCACCGATCCGCGGAGTCACCTAGTGCAG,48100 fluorescence intensity (a.u.)
4,GTCCTAAAGTACTTATTGTGTCCGGTTTTGGTTAGTTAAGCGGAGTCACCTAGTGCAG,3210 fluorescence intensity (a.u.)
5,TTGGATGTTTGCCGTGGACAAGTGCTAACTGTCAAAACCCCGGAGTCACCTAGTGCAG,34900 fluorescence intensity (a.u.)
6,AATTGCTATGGTTACACCCGGCCGAAGCAAAGTCACCACTCGGAGTCACCTAGTGCAG,3520 fluorescence intensity (a.u.)
7,CCCACATGTCGGTCCAATTCTCCCTCCAGCCACTCCCGACCGGAGTCACCTAGTGCAG,3220 fluorescence intensity (a.u.)
8,TTCTTCGAGGACCACATGCGTGAGTGGATGACGGAGTTCCCGGAGTCACCTAGTGCAG,3950 fluorescence intensity (a.u.)
9,TCCCGTGCAGCCGTGGCAGCCGCGCGCTGCTCGAGTCCGGCGGAGTCACCTAGTGCAG,4470 fluorescence intensity (a.u.)
10,GTATCCATTCCTGCAAATCCAAGTTGGCAATTCCGAGGGCCGGAGTCACCTAGTGCAG,3340 fluorescence intensity (a.u.)
11,CCTCCTGTCAGACTGTCGTCAGTGTCACACTGTCACTGTCCGGAGTCACCTAGTGCAG,6520 fluorescence intensity (a.u.)
12,TTGTTCCTTTACAGTTTACAGTCATCTCTATTGTAGTATTCGGAGTCACCTAGTGCAG,4220 fluorescence intensity (a.u.)
13,CGGAGGGAGTATAAAAGAACAATACTTCTATAAATTTTGTCGGAGTCACCTAGTGCAG,40300 fluorescence intensity (a.u.)
14,GAGGCCGGGGTCGGGGCGAGCGAGGCGAGAGGGGAGGAGGCGGAGTCACCTAGTGCAG,4480 fluorescence intensity (a.u.)
15,AAGTAGTGTCTATGGTGCCATGTCAATAGGACATCATAATCGGAGTCACCTAGTGCAG,3920 fluorescence intensity (a.u.)
16,CCACGAACAGCTACACGTCTCCTTCTCCTTCTTCGATTTCCGGAGTCACCTAGTGCAG,37400 fluorescence intensity (a.u.)
17,TTGATGGAGATGGGAGTTGGTGCGGATGTCCTTGTCGCCCCGGAGTCACCTAGTGCAG,3200 fluorescence intensity (a.u.)
18,TGGAGTAAACGATGAATACATGTTATAATAGTGTAGATTGCGGAGTCACCTAGTGCAG,65100 fluorescence intensity (a.u.)
19,ATGCAAAAGATATATAGGCTTGTTTTACTGAAGGTGGCTTCGGAGTCACCTAGTGCAG,39100 fluorescence intensity (a.u.)
20,TCTATATTCTACTCAATGCTTGGTTCTAAATTGGCCTCAACGGAGTCACCTAGTGCAG,24700 fluorescence intensity (a.u.)
21,GGCTAGCCAGCGACCGACCGGCGGCCACCGTGGCGGGATTCGGAGTCACCTAGTGCAG,4850 fluorescence intensity (a.u.)

row,Sequence,binding signal
1,GAATTGCCACGTAAGCACCACGTCAGTGCCATGTCAGATGCGGAGTCACCTAGTGCAG,52400 fluorescence intensity (a.u.)
2,TATTTTGGAAAATGAGTCACAGGGTTATTGTAGCTTTGAACGGAGTCACCTAGTGCAG,9390 fluorescence intensity (a.u.)
3,ATGCCATTGATTCAATAGTGAATCATCGTTCTTTCTGGATCGGAGTCACCTAGTGCAG,3550 fluorescence intensity (a.u.)
4,TGTTCCTCCACGTCGCTCCGCCGCTCCGCCCGCCTTGCTTCGGAGTCACCTAGTGCAG,5090 fluorescence intensity (a.u.)
5,ACCCATAGAGATCGACACTATAGGTACCGGAATAACTAAACGGAGTCACCTAGTGCAG,63800 fluorescence intensity (a.u.)
6,CGATGGCTGCCACTGCCAACGTCAAGCTCCTCTCCGACGGCGGAGTCACCTAGTGCAG,3850 fluorescence intensity (a.u.)
7,ATGATGAGTAGGAGTTTGTGCAGGTGGACGGCGGTGGTGGCGGAGTCACCTAGTGCAG,3180 fluorescence intensity (a.u.)
8,TTTAATTCAAATGCCAGCTAAGCGCTACGTCAACCCTACACGGAGTCACCTAGTGCAG,15500 fluorescence intensity (a.u.)
9,ATAGTTGTGATTAGATTGTGACGTACACAATGAGTATGCACGGAGTCACCTAGTGCAG,5250 fluorescence intensity (a.u.)
10,ACACATGCTTCAAGTGGCTAAGAGGGCATCCTCCCTTTTACGGAGTCACCTAGTGCAG,16000 fluorescence intensity (a.u.)
11,GTGCCTGACAATCCTACAGGTGAAATCAACCCCTTTCATCCGGAGTCACCTAGTGCAG,40800 fluorescence intensity (a.u.)
12,ATCTAATTGCCACATAAGCACTACGTCAATAACACGTTAGCGGAGTCACCTAGTGCAG,10100 fluorescence intensity (a.u.)
13,ACAGCGTAGGCTTTTCTTTCACGTCACCACGCGTACGCGACGGAGTCACCTAGTGCAG,6560 fluorescence intensity (a.u.)
14,ATTCACTGGAGGTGGTGCATCAGCATCACCAAAGCTAGCACGGAGTCACCTAGTGCAG,3970 fluorescence intensity (a.u.)
15,CCAGGCACCGACCTGTAGTTGCATCAGCAAACCATGGCTGCGGAGTCACCTAGTGCAG,4690 fluorescence intensity (a.u.)
16,TCTCCCTCTACCTCGACGTCATCAACCTCTTCCTCTCCCTCGGAGTCACCTAGTGCAG,11000 fluorescence intensity (a.u.)
17,CTTCAGGGTCTAGTCTTTTCAAACCATCGGAGTTATCGTCCGGAGTCACCTAGTGCAG,3530 fluorescence intensity (a.u.)
18,CCTCTGGCATCCATTATTGAGTTTATTAATCCTCCATCCTCGGAGTCACCTAGTGCAG,26300 fluorescence intensity (a.u.)
19,TCACGCTCTCAACGCTGCTGTGTCACGTCACGTCACGCGCCGGAGTCACCTAGTGCAG,16400 fluorescence intensity (a.u.)
20,GGCCGCGTAGGCGCCACATCAGCCAAAACCACCATCAAAACGGAGTCACCTAGTGCAG,4590 fluorescence intensity (a.u.)
21,TCCAGCTCTGAATTTCACTCTGCATGCATAAGTTGCAGGACGGAGTCACCTAGTGCAG,48100 fluorescence intensity (a.u.)
